# Reference: PubChem BioAssay (NCI)
# The panel holds about 83,000 compounds, 20% with a hit somewhere; the sample as a whole holds those more often.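 Method: cells in 96-well plates; compound added at one concentration; 48 h incubation; percent growth measured; values under 10 scored active.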 Calls of active or inactive are those of the source.
# Assays:
# Test in all cases: NCI-60 one-dose screen, 48 h (100 = growth as untreated, 0 = no growth, -100 = all killed)
# Conditions in all cases: 10 µM unless noted
# HCT-15 colon = system: HCT-15 colon
# HT29 colon = system: HT29 colon
# SNB-75 CNS = system: SNB-75 CNS
# SNB-19 CNS = system: SNB-19 CNS
# U251 CNS = system: U251 CNS
# SK-MEL-5 melanoma = system: SK-MEL-5 melanoma
# UACC-62 melanoma = system: UACC-62 melanoma
# LOX IMVI melanoma = system: LOX IMVI melanoma
# SK-MEL-28 melanoma = system: SK-MEL-28 melanoma
# PC-3 prostate = system: PC-3 prostate
Structure (SMILES),growth (HCT-15 colon),growth (HT29 colon),growth (SNB-75 CNS),growth (SNB-19 CNS),growth (U251 CNS),growth (SK-MEL-5 melanoma),growth (UACC-62 melanoma),growth (LOX IMVI melanoma),growth (SK-MEL-28 melanoma),growth (PC-3 prostate)
COc1cc(-c2nn(-c3ccc(NC(=O)c4cc(Cl)cc(Cl)c4)cc3)cc2-c2ccncc2)ccc1Cl,22.6% (inactive),16.9% (inactive),54% (inactive),87.7% (inactive),55.7% (inactive),79.4% (inactive),70.4% (inactive),71.6% (inactive),85.5% (inactive),
COc1ccc(Oc2[nH]n(C3=Nc4ccccc4Sc4ccccc43)c(=O)c2C#N)cc1,101% (inactive),113% (inactive),121% (inactive),101% (inactive),107% (inactive),84.8% (inactive),69.9% (inactive),95.3% (inactive),108% (inactive),
COC(=O)/C=C1/CCCCC1(C)C(=O)OC (stereo not drawn),93.1% (inactive),102% (inactive),91.6% (inactive),102% (inactive),97.2% (inactive),112% (inactive),106% (inactive),102% (inactive),100% (inactive),
O=C1c2ccccc2CCc2ccccc21,105% (inactive),103% (inactive),91.8% (inactive),100% (inactive),93.1% (inactive),98.6% (inactive),,93.6% (inactive),,
CCOC(=O)c1c2c(cn1Cc1ccccc1)-c1oncc1CC2,105% (inactive),111% (inactive),84% (inactive),84.9% (inactive),72.7% (inactive),102% (inactive),91.9% (inactive),98.9% (inactive),108% (inactive),
CCCCCCCCCCCCCCCCCC(=O)Nc1ccc(O)cc1,110% (inactive),96.7% (inactive),72% (inactive),118% (inactive),93.4% (inactive),105% (inactive),102% (inactive),96.9% (inactive),103% (inactive),
COc1cc(NC(C)CCCN)c2nccc(C)c2c1OC (stereo not drawn),84.4% (inactive),57.9% (inactive),103% (inactive),97.6% (inactive),64.5% (inactive),86.8% (inactive),97.2% (inactive),58.5% (inactive),117% (inactive),
O=C(Nc1cccc2[nH]c(C(F)(F)F)nc12)c1ccc(F)cc1,96.9% (inactive),99.3% (inactive),97.3% (inactive),78.6% (inactive),71.7% (inactive),69.5% (inactive),51.6% (inactive),87.8% (inactive),79.7% (inactive),
COc1cc(-c2nn(-c3ccc(NC(=O)Nc4ccc(Cl)c(C(F)(F)F)c4)cc3)cc2-c2ccncc2)ccc1Cl,9.82% (active),-24.4% (active),-0.838% (active),30.5% (inactive),-3.64% (active),-58.2% (active),6.01% (active),11.7% (inactive),18.2% (inactive),
CCOC(=O)NC1=NCC(C)(C)S1,104% (inactive),91.3% (inactive),91.2% (inactive),98.1% (inactive),101% (inactive),98.3% (inactive),93.6% (inactive),94.4% (inactive),99.9% (inactive),
CNc1nc2ncn(C)c2c(=O)[nH]1,74% (inactive),98% (inactive),81.3% (inactive),113% (inactive),97.3% (inactive),101% (inactive),78.3% (inactive),71.6% (inactive),103% (inactive),
CCCCCCCCCCCCOC(=N)N(C)C,96.7% (inactive),102% (inactive),85.8% (inactive),96.1% (inactive),94.8% (inactive),,93.9% (inactive),74.2% (inactive),106% (inactive),
Cc1nc2ccccc2c(=O)n1-c1cccc(OCc2cn(-c3cccc(O)c3)nn2)c1,107% (inactive),96.8% (inactive),88.4% (inactive),91.2% (inactive),98.2% (inactive),87% (inactive),81.1% (inactive),94.6% (inactive),103% (inactive),
Nc1nc2c(c3cnccc13)C(c1ccc(Cl)c(Cl)c1)Cc1cnccc1-2 (stereo not drawn),-19.5% (active),8.17% (active),-26.9% (active),13.7% (inactive),,-92.2% (active),-37.3% (active),-42.7% (active),-41.3% (active),5.13% (active)
CCOC(=O)c1c(C)oc2ncnc(Nc3ccc(NC(=O)Nc4ccc(CC)cc4)cc3)c12,105% (inactive),103% (inactive),80.6% (inactive),98% (inactive),,93.8% (inactive),108% (inactive),100% (inactive),,90.8% (inactive)
CCN(CC)CCCNc1c2ccc(Cl)cc2nc2ccc(OC)cc12,1.74% (active),-15.4% (active),-44.9% (active),10.2% (inactive),-14.9% (active),-96.3% (active),50.3% (inactive),-43.1% (active),-72.3% (active),
COc1ccc(C2CC(=O)c3c(O)cc(OC4OC(COC5OC(C)C(O)C(O)C5O)C(O)C(O)C4O)cc3O2)cc1O (stereo not drawn),101% (inactive),102% (inactive),82.1% (inactive),110% (inactive),104% (inactive),104% (inactive),,107% (inactive),124% (inactive),

Structure (SMILES),growth (HCT-15 colon),growth (HT29 colon),growth (SNB-75 CNS),growth (SNB-19 CNS),growth (U251 CNS),growth (SK-MEL-5 melanoma),growth (UACC-62 melanoma),growth (LOX IMVI melanoma),growth (SK-MEL-28 melanoma),growth (PC-3 prostate)
c1ccc2[nH]c(-c3ccc(OCCCCCOc4ccc(-c5nc6ccccc6[nH]5)cc4)cc3)nc2c1,16.7% (inactive),-30.6% (active),-4.77% (active),46% (inactive),-2.78% (active),37.7% (inactive),12.8% (inactive),-77% (active),-71.6% (active),
CC[n+]1c(C)ccc2cc(C)ccc21,94.5% (inactive),108% (inactive),83.7% (inactive),92.7% (inactive),93.5% (inactive),99.2% (inactive),96.1% (inactive),90.8% (inactive),105% (inactive),
COc1ccc(/C=C(/C(=O)N2CCCCC2)c2cc(OC)c(OC)c(OC)c2)cc1,26.8% (inactive),5.67% (active),-15.6% (active),32% (inactive),26% (inactive),26.8% (inactive),36.5% (inactive),36.5% (inactive),54.1% (inactive),
CC1=C[C@@H]2c3c(c(O)c(O)c4oc5cc(O)cc(O)c5c(=O)c34)[C@@H](c3cc(O)c(O)c4oc5cc(O)cc(O)c5c(=O)c34)[C@@H]2C(C)(C)C1,25.4% (inactive),-19.6% (active),16.7% (inactive),7.8% (active),-8.73% (active),-78% (active),-61.5% (active),-98.2% (active),-1.44% (active),
COc1ccccc1Nc1nnc(COc2ccc(CNC(=O)CCCC/C=C/C(C)C)cc2OC)o1,88.3% (inactive),103% (inactive),94.5% (inactive),94.6% (inactive),102% (inactive),,81.9% (inactive),95.6% (inactive),98.1% (inactive),
COc1cccc(CNC(=O)c2cccc(C3CC(=O)c4c(cc(OC)c(OC)c4OC)O3)c2)c1 (stereo not drawn),43.5% (inactive),68% (inactive),27.7% (inactive),51.2% (inactive),49.3% (inactive),59.4% (inactive),24.3% (inactive),44.9% (inactive),65.7% (inactive),
Cc1nc(N)sc1C(=O)NCCO,108% (inactive),112% (inactive),105% (inactive),101% (inactive),106% (inactive),103% (inactive),93.8% (inactive),104% (inactive),113% (inactive),
COc1cc2c(c3c1c(=O)c1cccc(F)c1n3C)C=CC(C)(C)O2,71.8% (inactive),74.6% (inactive),99.1% (inactive),104% (inactive),,94.2% (inactive),75.6% (inactive),88.8% (inactive),,72.3% (inactive)
O=C(NCCNCCO)c1cc([N+](=O)[O-])cc([N+](=O)[O-])c1O,106% (inactive),104% (inactive),102% (inactive),102% (inactive),99.3% (inactive),103% (inactive),101% (inactive),99.1% (inactive),106% (inactive),
COc1ccc(-c2cn3ccnc3c(-c3ccc4ncn(C5CCCCC5)c4c3)n2)cc1,21.2% (inactive),7.49% (active),-26.3% (active),31.6% (inactive),19.1% (inactive),7.7% (active),34.8% (inactive),30.4% (inactive),52.3% (inactive),
N#Cc1c2ncccc2c2nnc3cc(Cl)c(Cl)cc3n12,82.9% (inactive),95.2% (inactive),67.1% (inactive),101% (inactive),90.6% (inactive),92.4% (inactive),90.8% (inactive),97.4% (inactive),80.9% (inactive),
Cc1ccc(S(=O)(=O)Nc2cccc(Cn3c(=O)[nH]c4ccc(Oc5ncccn5)cc4c3=O)c2)cc1,91% (inactive),65.1% (inactive),78.9% (inactive),57.4% (inactive),79.1% (inactive),53.8% (inactive),34.7% (inactive),64.5% (inactive),66.7% (inactive),
CC(C)(C)C(=O)CCCCCCCC/C=C/CCCC(O)c1ccco1 (stereo not drawn),118% (inactive),107% (inactive),101% (inactive),109% (inactive),105% (inactive),107% (inactive),95.2% (inactive),102% (inactive),106% (inactive),
CCCCCCCCCCCC(=O)OC(C)C(=O)Nc1ccccc1 (stereo not drawn),97% (inactive),99.7% (inactive),71.9% (inactive),95.1% (inactive),97.7% (inactive),118% (inactive),100% (inactive),,108% (inactive),
Nc1nc2c(c3ncncc13)C(c1cccc(C(F)(F)F)c1)Cc1ncncc1-2 (stereo not drawn),27% (inactive),9.73% (active),8.31% (active),33.9% (inactive),,21.1% (inactive),43.4% (inactive),36.8% (inactive),63.7% (inactive),26.4% (inactive)
O=C1Nc2ccccc2/C1=C/c1cn(CC(O)Cn2cc(/C=C3\C(=O)Nc4ccccc43)c3ccccc32)c2ccccc12 (stereo not drawn),-69.8% (active),-20.2% (active),-95.9% (active),-43% (active),,-80.2% (active),-75.2% (active),-84.5% (active),-85% (active),-86.3% (active)
CN(CCC#N)c1ccc(/C=C(\C#N)c2cccc(C(F)(F)F)c2)cc1,39.9% (inactive),23.5% (inactive),90.1% (inactive),79% (inactive),,57.8% (inactive),55.3% (inactive),63.2% (inactive),71.9% (inactive),61.1% (inactive)
